Source: PubChem (National Center for Advancing Translational Sciences (NCATS))
NPC1 promoter act = activates the NPC1 promoter | 2.4% of 320,000 active | Potency, µM (doses to about 9.22 µM), for the others: at the highest dose activation, hits mostly activators | AID 485313 | Huh7 NPC1 promoter luciferase reporter, 24 h; also: % of control where 0% means no effect; nearly all actives have a fitted effect of over 60% in size
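Compounds in DMSO were transferred onto Huh7 NPC1-luciferase reporter cells pre-incubated 2 h; after 24 h at 37 °C, Amplite reagent was dispensed and luminescence recorded 10 min later.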
ELG1 repair inh = ELG1-dependent DNA repair inhibition; HEK293T ELG1-luciferase reporter, luminescence, 16 h; DNA damage induced by 5-fluorouridine; Potency, µM (top dose mostly 46.1 µM), for inactives: top-dose activity change, negative = inhibition, hits mostly inhibitors; 2.3% of 330,000 active; also: % is scaled to controls: 0 for no effect and ±100 for the full control effect; nearly all actives have a fitted effect of over 55% in size
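HEK293T cells expressing luciferase-tagged ELG1 (2,000/well) received 5-Fluorouridine plus compound or DMSO for 16 hr at 37 °C. Luciferase was read by ONE-Glo luminescence after 30 min at room temperature.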
FLuc modulator = firefly luciferase modulation, counter-screen for miR-21 project; purified FLuc, Km substrates, luminescence inhibition; P08659; AID 588342; Potency, µM (doses to about 57.5 µM), inactives show at the top dose activity change, negative = inhibition, actives largely listed as inhibitors; 6.9% of 360,000 active;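 also: plate controls were vehicle for no effect and reference inhibitor for full effect; nearly all actives have a fitted effect of over 55% in size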
Target sequence (P08659 whole entry, looked up): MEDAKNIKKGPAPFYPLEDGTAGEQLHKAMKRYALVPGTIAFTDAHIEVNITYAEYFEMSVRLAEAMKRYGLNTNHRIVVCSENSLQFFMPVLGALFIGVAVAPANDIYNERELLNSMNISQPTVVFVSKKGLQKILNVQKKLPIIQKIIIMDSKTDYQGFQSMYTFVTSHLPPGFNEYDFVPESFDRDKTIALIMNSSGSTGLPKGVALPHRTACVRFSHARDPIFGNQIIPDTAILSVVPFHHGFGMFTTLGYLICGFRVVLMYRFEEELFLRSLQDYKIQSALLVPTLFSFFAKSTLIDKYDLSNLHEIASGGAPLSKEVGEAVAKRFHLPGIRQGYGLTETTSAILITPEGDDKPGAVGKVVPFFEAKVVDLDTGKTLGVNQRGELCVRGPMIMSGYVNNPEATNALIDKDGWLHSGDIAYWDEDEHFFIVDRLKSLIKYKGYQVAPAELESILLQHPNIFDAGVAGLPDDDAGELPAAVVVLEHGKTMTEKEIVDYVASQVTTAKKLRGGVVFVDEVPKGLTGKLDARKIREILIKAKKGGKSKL
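Purified P. pyralis luciferase, 10 nM final, with Km-level 10 uM D-luciferin and 10 uM ATP in 50 mM Tris acetate pH 7.5, 10 mM Mg acetate, 0.01% Tween-20, 0.05% BSA; 6-point qHTS titration about 60 µM downward; luminescence read.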
ELG1 genotox = induces genotoxicity in HEK293T cells with luciferase-tagged ELG1; HEK293T ELG1-luciferase reporter, luminescence, 16 h; Potency, µM (highest dose often 46 µM), for inactives: top-dose activity change, positive = activation, hits mostly activators; 1.3% of 330,000 active; AID 504466; also: % of control where 0% means no effect; nearly all actives have a fitted effect of over 60% in size
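Cells (2,000/well) expressing the ELG1-luciferase fusion are dosed by pin tool and kept 16 hr at 37 °C, 5% CO2. Signal comes from ONE-Glo luciferase reagent after 30 min at room temperature.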
SMN2 splice up = enhancers of SMN2 splice variant expression | HEK293 SMN2-luciferase splicing reporter, luminescence, 30-36 h | Potency, µM (top dose mostly 46.1 µM), inactives show top-dose activity change, positive = activation, most hits filed as activators | 2.8% of 210,000 active; also: % of control where 0% means no effect; nearly all actives have a fitted effect of over 55% in size
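qHTS luciferase splicing reporter: luminescence rises when SMN2 exon 7 is included in transfected HEK293 cells. Compound exposure lasted 30-36 h at 37C, with 4.5 mM final sodium butyrate as control, followed by a ONE-Glo read.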
Rab9 promoter act = activators of Rab9 promoter | Huh7 Rab9 promoter-luciferase reporter, luminescence, 24 h | Potency, µM (series often up to 9.22 µM), for inactives: at the top dose activation, negative = inhibition, usual class: activators | 2.8% of 320,000 active | AID 485297; also: % of control where 0% means no effect; nearly all actives have a fitted effect of over 60% in size
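Luciferase signal after 10 min detection reagent at ambient indicates Rab9 promoter upregulation; stably transfected Huh7 cells were treated 24 h with compound in DMSO at 37 °C, 5% CO2.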
Numbers without * were called inactive; ? = inconclusive; . = no result given; [ ] = dose if it differs, or a comment. Rows were chosen to be rich in hits. Some 9.2% of all compounds tested hit in one or more screens of this group. Calls follow the shape of the dose curve; as a rule, active = well fitted curve in the direction sought with a large enough effect; inconclusive = small, poorly fitted or top-dose-only effect, or another doubt; inactive = no such curve, though single readings can be large; an effect the other way counts as inactive or inconclusive. Potency is read from the fitted curve at half-maximal effect.

SMILES	NPC1 promoter act	ELG1 repair inh	FLuc modulator	ELG1 genotox	SMN2 splice up	Rab9 promoter act
COc1cc(NC(=S)NC(=O)c2cccs2)ccc1NC(=O)C(C)C	18.7%	2.2%	?	-2.2%	7.7%	27.1%
COc1ccc(CN2CCNC(=O)C2CC(=O)NCc2cnn(C)c2)cc1OC (configuration not stated)	-0.4%	7.5%	-1.7%	4.0%	.	-3.0%
COc1ccc(NC(=O)Nc2ccc3nonc3c2)cc1	?	?	?	2.9%	.	3.55µM*
Cc1ccc(C)c(Nc2cc(C)nc3ncnn23)c1	?	?	0.0%	18.3%	.	0.1µM*
O=c1c2ccccc2nnn1COc1cccc2ccccc12	?	?	16.9µM*	13.5%	17.9%	3.98µM*
CN(C)CCCN(C(=O)c1ccc([N+](=O)[O-])o1)c1nc2cc3c(cc2s1)OCO3	-9.1%	10.2%	3.0%	0.0%	.	5.6%
COc1ccccc1CC(=O)Nc1ccc(NC(=O)c2cccs2)cc1	0.9%	27.5%	1.3%	14.6%	.	15.3%
COc1ccc(NC(=S)c2ccncc2)cc1	-2.5%	0.3%	0.4%	-0.2%	-49.8%	-10.8%
Cc1cc(C)nc(Nc2nc3ccccc3o2)n1	22.6%	?	-9.6%	2.6%	.	18.3%
Cc1cc(C(=O)CSC(C)c2nc3ccccc3c(=O)[nH]2)c(C)n1C (configuration not stated)	-14.8%	-4.9%	-0.6%	-0.6%	-20.0%	-5.6%
O=C(c1cnsn1)N1CCC(CO)(Cc2cccc(F)c2)CC1	?	?	13.5µM*	?	.	3.16µM*
O=C(CN1CCc2ccccc21)NC(=O)NC1CCCCC1	-3.8%	-12.7%	-8.3%	-3.3%	.	1.8%
O=C(COC(=O)c1ccc2[nH]c3c(c2c1)CCCC3)Nc1ccccc1Cl	-2.3%	?	-8.4%	?	.	-2.6%
C=CCn1c(COc2cccc(C)c2C)nnc1SCC(=O)N1CCN(c2ccccc2)CC1	3.1%	20.6µM*	-5.5%	-2.5%	-51.2%	-5.9%
CCN(CC(=O)Nc1cccc(OC)c1)C(=O)c1cnc(Cl)c(Cl)c1	-2.0%	4.8%	1.3%	-0.9%	.	0.3%
CCOC(=O)c1ccccc1-c1cn2cc(Cl)ccc2n1	-2.4%	?	15.1µM*	10.4%	6.1%	8.5%
Cc1ccc(/C=C2\SC(=S)N(/N=C/c3cc([N+](=O)[O-])ccc3O)C2=O)o1	-1.1%	-19.5%	23.9µM*	-4.4%	.	-6.0%
CC(=O)N=c1c(C#N)cc2c(=O)n3cccc(C)c3nc2n1CCCOC(C)C	-2.7%	7.3µM*	1.2%	-3.6%	.	-1.9%
Cc1ccc(SCc2nc(-c3ccncc3)no2)cc1	0.0%	12.2%	4.2%[2.3 µM]	-0.1%	-14.1%	2.6%
CN(C)S(=O)(=O)c1cc(NC2CC(=O)N(c3ccc(F)cc3)C2=O)ccc1Cl (configuration not stated)	-8.6%	8.0%	0.2%	1.6%	14.5%	-2.1%
O=C(CSc1nnc(-c2ccccc2O)o1)N1CCOCC1	?	?	?	?	.	3.16µM*
O=C(CCCN1CCOCC1)c1ccc2c(c1)OCCO2	?	?	13.5µM*	?	?	2µM*
CCN(C[C@H]1N[C@@](CC)(C(=O)OC)[C@H]2C(=O)N(C)C(=O)[C@@H]12)S(=O)(=O)c1ccc(C(F)(F)F)cc1	.	0.4%	.	-0.2%	.	.
CCOc1cccc2cc(-c3csc(NC(=O)CCC(=O)NCCN4CCCCC4C)n3)c(=O)oc12 (configuration not stated)	?	?	10.7µM*	?	3.16µM*	?
O=C(Nc1ccc(Cl)cn1)c1ccc2c(Cl)c3c(nc2c1)CCC3	0.316µM*	?	0.19µM*	?	.	?
SMILES	NPC1 promoter act	ELG1 repair inh	FLuc modulator	ELG1 genotox	SMN2 splice up	Rab9 promoter act
CCOc1ccc(-c2nc(CSCC(=O)NCc3ccco3)c(C)o2)cc1	-3.6%	7.31µM*	12µM*	15.0%	-64.6%	-7.4%
CC(=O)N(c1nnc(-c2ccc(C)cc2)s1)C1CCCC1	-0.4%	?	13.5µM*	?	.	?
COc1ccc(-c2csc(NC(=O)c3ccccc3F)c2C(=O)O)cc1	?	25.9%	23.9µM*	-3.9%	.	16.6%
COC(=O)c1c(NC(=O)CN2CCOCC2)sc2c1CCC(C)C2 (configuration not stated)	8.3%	?	12µM*	18.9%	-4.8%	23.4%
Nc1c(Cl)ncnc1N/N=C/c1ccc(O)cc1	-3.3%	?	13.5µM*	?	.	20.0%
Cc1ccnc(Nc2nc(-c3ccc(F)cc3)cs2)c1	1.78µM*	?	0.849µM*	?	.	2.51µM*
Cn1c(/C(C#N)=C(\O)c2cccc(F)c2)nc2ccccc21	29.7%	20.6%	-5.4%	?	.	11.5%
O=C(O)/C=C/c1cccnc1	-1.6%	19.9%	4.2%	-0.9%	.	0.2%
COc1ccc(NC(=O)N2CC[C@@]3(CCCN(C(=O)c4ccncc4)C3)C2)cc1	.	.	.	.	-10.9%	.
CCCCC(=O)Nc1nnc(/C=C/c2ccc(OC)cc2)s1	15.5%	-5.3%	-11.5%	8.7%	.	19.8%
COc1ccc(CCNC(=O)C2CC(c3ccccc3[N+](=O)[O-])=NO2)cc1 (configuration not stated)	?	?	19µM*	20.9%	26.7%	?
COc1ccc(NC(=O)/C(C#N)=C/c2ccc(C)o2)cc1	.	.	2.69µM*	.	12.6µM*	.
Cc1nc2ccccc2n1CC(=O)OCC(=O)NC1CC1	-2.9%	9.0%	-1.3%	-1.8%	-7.0%	-1.7%
CN(C)/C=C/C(=O)c1ccc(F)cc1	-2.8%	16.1%	-8.5%	-0.4%	-12.0%	10.8%
COc1cc(/C=N/NC(=O)c2cc(-c3ccco3)nc3ccccc23)cc(OC)c1O	-5.7%	?	12µM*	-4.5%	.	-2.1%
O=C(COc1ccc(Br)cc1Cl)Nc1ncn[nH]1	.	.	2.13µM*	.	?	.
COc1cc2ccccc2cc1C(=O)N/N=C/c1ccc2c(c1)OCO2	-27.9%	-0.3%	?	-3.6%	.	-19.9%
CCc1ccc(Nc2cc(C(=O)NCCCN3CCOCC3)c3ccccc3n2)cc1	-0.8%	-28.4%	19µM*	-11.8%	-6.0%	6.8%
COc1ccc(Nc2nnc(-c3ccc(C)c(S(=O)(=O)N4CCN(C)CC4)c3)c3ccccc23)cc1	.	.	16.9µM*	.	0.1%	.
O=C(COC(=O)CCN1C(=O)/C(=C\C=C\c2ccccc2)SC1=S)Nc1cc(F)ccc1F	-1.7%	?	13.5µM*	3.4%	-13.9%	-7.3%
CCOc1ccc(-c2nnc(-c3ccco3)o2)cc1OCC	29.7%	?	?	?	-15.3%	?
O=C(NC(=S)Nc1ccc(N2CCN(C(=O)c3ccccc3)CC2)cc1)c1cccs1	-12.7%	13µM*	1.4%	-18.8%	-51.0%	-13.9%
